Bioassay records: PubChem, Pan Lab, Icahn School of Medicine at Mount Sinai
ROC1-CUL1 inh = inhibitors of human ROC1-CUL1 ubiquitin ligase activity; in vitro K48 di-Ub FRET, acceptor:donor ratio, 45 min; AID 1347404; 140,000 tested, 0.6% active; inhibition, % at 10 µM; P62877+Q13616; in the data active = inhibition above about 25%
* hit, by the source's call. This excerpt belongs to a sample that is enriched for hits.

Screening C#Cc1ccc(CN2CCC3(CCCN(C)C3=O)C2)cc1 (configuration not stated) returned ROC1-CUL1 inh 7.
For CCN=C1CC=C(Br)C=C(C(=O)/C=C/c2ccc(OC)cc2)C1=O the results were ROC1-CUL1 inh 16.
For Cc1ccc(-c2nc(N)sc2C)cc1C the results were ROC1-CUL1 inh 4.
Screening COC(=O)c1sccc1NC(=O)c1c(Br)cnn1C returned ROC1-CUL1 inh -8.
For COc1cc(NS(=O)(=O)c2ccc(NS(=O)(=O)c3ccccc3)cc2)nc(OC)n1 the results were ROC1-CUL1 inh -5.
Screening O=C(c1cccc(Br)c1)c1conc1C(=O)c1ccco1 returned ROC1-CUL1 inh 0.
For O=C(c1ccccc1)c1coc2cc(Br)c(O)c(Br)c12 the results were ROC1-CUL1 inh 15.
For O=C(NC(=O)C(F)(F)F)Nc1ccc(F)cc1Cl the results were ROC1-CUL1 inh -3.
For COc1ccc(NS(=O)(=O)c2ccc3c(c2)[C@H]2C=CC[C@H]2[C@@H](c2ccc(C(=O)O)cc2)N3)cc1 the results were ROC1-CUL1 inh 97*.
`COc1ccc(OC)c2c(OC)c3ccccc3c(OC)c12` gave ROC1-CUL1 inh 52*.
CN1CC2c3ccccc3OC(c3ccc4c(c3)OCO4)C2([N+](=O)[O-])O1 (configuration not stated) was read as ROC1-CUL1 inh -6.
Cc1c(-c2nnnn2-c2ccc(F)cc2)cnc2cc3c(cc12)OCO3 was read as ROC1-CUL1 inh -1.
Screening O=[N+]([O-])c1ccc(N2CCCCC2)nc1 returned ROC1-CUL1 inh 4.
`COc1cc(OC)c(OC)cc1/C=C1\C(=O)NC(=S)N(c2ccc(F)cc2)C1=O` gave ROC1-CUL1 inh 6.
Screening N=C1/C(=C/c2ccc(-c3ccc(F)cc3)o2)C(=O)N=C2SC(C(F)(F)F)=NN12 returned ROC1-CUL1 inh 93*.
Cc1ccc(OC(=O)CSc2nnc(-c3cccs3)o2)cc1C was read as ROC1-CUL1 inh 1.
`COc1ccc(CN2CCN(C(C)C)C(CCO)C2)c2ccccc12` (configuration not stated) gave ROC1-CUL1 inh -2.
`CCN(CC)CCN(C(=O)c1ccco1)c1nc2ccc(Br)cc2s1` gave ROC1-CUL1 inh -1.
CN(C)c1ccc(C2C(C(=O)c3ccccc3)C(=O)C(=O)N2c2ccc(Cl)cc2)cc1 (configuration not stated) was read as ROC1-CUL1 inh -2.
For O=C1C=Cc2ccc(N3CCOCC3)c3cccc1c23 the results were ROC1-CUL1 inh -6.
`CCn1c(SCc2ccccc2Cl)nc2ccccc21` gave ROC1-CUL1 inh 4.
For COc1cc(OC)cc(N2C(=O)CSC23C(=O)Nc2ccccc23)c1 (configuration not stated) the results were ROC1-CUL1 inh 2.
Cn1cnnc1SCc1ccccc1Cl was read as ROC1-CUL1 inh 6.
CC(C)(C)C1CCc2c(sc(NC(=O)c3ccco3)c2C(=O)O)C1 (configuration not stated) was read as ROC1-CUL1 inh 39*.
Screening Cc1ccc(S(=O)(=O)N=C2Cc3ccccc3N2C)cc1 returned ROC1-CUL1 inh 27*.
For COc1cccc(C(=O)Nc2cccc(NC(=O)c3ccc(Cl)cc3Cl)c2)c1 the results were ROC1-CUL1 inh -4.
For CCCCCCCCCCCCCCCCn1c(SCC)nc2c1c(=O)[nH]c(=O)n2C the results were ROC1-CUL1 inh 14.
Screening COc1cccc(NC(=O)CCNS(=O)(=O)c2ccc3c(c2)CCCC(=O)N3)c1 returned ROC1-CUL1 inh 2.
Screening CCOc1ccccc1CNc1ccc(N2CCOCC2)cc1 returned ROC1-CUL1 inh 5.
CCOc1cc(CNCc2cccs2)cc(Br)c1OC was read as ROC1-CUL1 inh -8.
Cc1sc2nc3n(c(=O)c2c1C)N=C(c1ccc(Br)cc1)CS3 was read as ROC1-CUL1 inh 7.
`CCC(C)NC(=O)CN1C(=O)COc2ccc(S(=O)(=O)N3CCOCC3)cc21` (configuration not stated) gave ROC1-CUL1 inh -9.
CCOC(=O)c1cccc(NC(=O)Cc2cccs2)c1 was read as ROC1-CUL1 inh 4.
`O=C(COc1ccccc1-c1ccnn1-c1ccccc1)N/N=C/c1coc2ccc(Cl)cc2c1=O` gave ROC1-CUL1 inh 60*.
Screening CCN(CC)c1ccc(C=C2C(=O)N(c3ccccc3)C(=O)N(c3ccccc3)C2=O)cc1 returned ROC1-CUL1 inh -35.
Screening COc1cc(/C=C2/C(=O)NN(c3ccc(Cl)cc3)C2=O)ccc1OCc1ccc(F)cc1 returned ROC1-CUL1 inh 0.
Screening Cc1ccc(-n2c(=O)c3c(cnn3C)n(CC(=O)Nc3ccccc3C)c2=O)cc1 returned ROC1-CUL1 inh -17.
Cc1cccc2sc(NC(=O)c3ccc(Br)o3)nc12 was read as ROC1-CUL1 inh 3.
`CCc1nnc(NC(=O)CCSCCC(=O)Nc2nnc(CC)s2)s1` gave ROC1-CUL1 inh 37*.
`O=C(Nc1cccc(Cl)c1)Nc1ccccc1C(=O)O` gave ROC1-CUL1 inh 2.
For O=C1C=C(N2CCOCC2)c2ccccc2C1=O the results were ROC1-CUL1 inh 76*.
Screening O=C(NCc1ccccc1Cl)c1cc(=O)[nH]c2ccc(S(=O)(=O)N3CCCCC3)cc12 returned ROC1-CUL1 inh 2.
Screening COc1cc(NC(=S)NCc2ccccc2)c(OC)cc1Cl returned ROC1-CUL1 inh -9.
For CN(C)c1ccc(C(=O)Nc2sc(Nc3ccccc3)nc2C(N)=O)cc1 the results were ROC1-CUL1 inh 0.
COc1ccc(F)c(CNC(C)c2cnc(-c3ccncc3)nc2C)c1 (configuration not stated) was read as ROC1-CUL1 inh -7.
`Cc1ccc2c(c1)C(=O)/C(=C/c1cccs1)CO2` gave ROC1-CUL1 inh 73*.
O=C1C=CC([N+](=O)[O-])=CC(C(=O)/C=C/c2ccccc2)C1=O (configuration not stated) was read as ROC1-CUL1 inh 83*.
COc1ccc(CCNC(=O)CSc2nnc(-c3cccc(F)c3)n2-c2ccccc2)cc1OC was read as ROC1-CUL1 inh 1.
Screening O=C(Nc1cccc(Cl)c1)c1sc(Cl)nc1-c1ccccc1 returned ROC1-CUL1 inh 5.
For O=C(N/N=C/c1ccc(Cl)cc1Cl)c1ccc(O)c(O)c1 the results were ROC1-CUL1 inh 4.
COC(=O)c1cccc(-n2c(C)cc(/C=C3\SC(=O)N(Cc4ccc(F)cc4)C3=O)c2C)c1 was read as ROC1-CUL1 inh -2.
For O=C(O)C(Cc1ccccc1)N1C(=O)/C(=C/c2ccc(Cl)cc2)SC1=S (configuration not stated) the results were ROC1-CUL1 inh 79*.
CCCNC(=O)CSC1=N/C(=C\c2ccc(OC)c(CN3CCOCC3)c2)C(=O)N1CC was read as ROC1-CUL1 inh -2.
`COC(=O)c1cc2c(nc1C)-c1ccccc1OC2O` (configuration not stated) gave ROC1-CUL1 inh 1.
Screening Cc1ccc(C(C)C)c(OCCNC(=O)c2cncc(Br)c2)c1 returned ROC1-CUL1 inh 1.
COc1ccc(NC(=O)Cn2c(=O)n(CCCC(=O)NCc3ccccc3Cl)c(=O)c3ccccc32)c(OC)c1 was read as ROC1-CUL1 inh -3.
COc1ccc(CNC(=O)c2ccc3c(c2)CCN3S(=O)(=O)c2ccccc2)cc1 was read as ROC1-CUL1 inh -2.
`O=C(O)c1ccc(N2C(=O)c3cccc4c([N+](=O)[O-])ccc(c34)C2=O)cc1O` gave ROC1-CUL1 inh -9.
`Cc1ncc2c(c1-c1noc(-c3ccn[nH]3)n1)CCN(C(=O)c1ccccc1)C2` gave ROC1-CUL1 inh 2.
CC(C)(C)OC1CC(O)CC2C(=O)c3c(O)ccc(O)c3C(=O)C12 (configuration not stated) was read as ROC1-CUL1 inh 15.
